# Measured values reported in PubChem BioAssay (NCATS).
# “And” between values parts separate entries of the source, which are not always exact repeats. Identical values can stand only once. Results filed as inconclusive are left out. Where a call stands in place of a potency, no number is given. Unmarked numbers belong to inactive results. The source made the active and inactive calls. Calls follow the shape of the dose curve; as a rule, active = well fitted curve in the direction sought with a large enough effect; inconclusive = small, poorly fitted or top-dose-only effect, or another doubt; inactive = no such curve, though single readings can be large; an effect the other way counts as inactive or inconclusive.
# Assays:
# [1] = tested on: HEK293; assay: Cytotoxic Profiling of Annotated Libraries Using Quantitative High-Throughput Screening (AID 1296008); conditions: Five cell lines viability, CellTiter-Glo ATP luminescence, 48-72 h; max response: stronger effect = lower value; also: nearly all actives have a fitted effect of over 60% in size; also: potency is read from the fitted curve at half-maximal effect
# How it was run: (§1)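 Compounds were pin-transferred onto cells and incubated 48 or 72 hr at 37 degree Celsius, 95% humidity. CellTiter-Glo was added, plates sat 10 min at room temperature, then ATP-coupled luminescence was imaged as the viability read-out.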
# [2] = tested on: HaCat; assay: as above; conditions: Five cell lines viability, CellTiter-Glo ATP luminescence, 48-72 h; max response: stronger effect = lower value
# How it was run: as §1
# [3] = tested on: NIH3T3; assay: as above; conditions: Five cell lines viability, CellTiter-Glo ATP luminescence, 48-72 h; max response: stronger effect = lower value
# How it was run: as §1
# [4] = tested on: HACAT; assay: qHTS assay to identify novel small-molecules to repurpose for Merkel cell carcinoma treatment (AID 1296009); conditions: MCC and control cell lines, CellTiter-Glo viability, 72 h; series mostly up to 44.8 µM; also: nearly all actives have a fitted effect of over 60% in size
# How it was run: (§2)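 Viability readout: ATP luminescence (CellTiter-Glo) after 72 hr drug exposure at 37 degree celsius. Dose-response format was 8 points for NPC and 11 points for MIPE; data normalized to in-plate controls.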
# [5] = tested on: MCC-13; assay: as above; conditions: MCC and control cell lines, CellTiter-Glo viability, 72 h; series mostly up to 46 µM
# How it was run: as §2
# [6] = tested on: MCC-26; assay: as above; conditions: MCC and control cell lines, CellTiter-Glo viability, 72 h; series mostly up to 46 µM
# How it was run: as §2
# [7] = tested on: MKL-1; assay: as above; conditions: MCC and control cell lines, CellTiter-Glo viability, 72 h; series mostly up to 46 µM
# How it was run: as §2
# [8] = tested on: MKL-2; assay: as above; conditions: MCC and control cell lines, CellTiter-Glo viability, 72 h; series mostly up to 46 µM
# How it was run: as §2
# [9] = tested on: UISO; assay: as above; conditions: MCC and control cell lines, CellTiter-Glo viability, 72 h; series mostly up to 46 µM
# How it was run: as §2
# [10] = tested on: WaGa; assay: as above; conditions: MCC and control cell lines, CellTiter-Glo viability, 72 h; series mostly up to 46 µM
# How it was run: as §2
# [11] = tested on: C33A; assay: Primary qHTS to identify gynecologic anti-cancer compounds using libraries of approved drugs and bioactive compounds (AID 1345084); conditions: Gynecologic cancer cell panel viability, ATPlite luminescence, 48 h; series mostly up to 57.5 µM; also: nearly all actives have a fitted effect of over 55% in size; also: potency is read from the fitted curve at half-maximal effect
# How it was run: (§3)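 48 h compound exposure at 37 C, 5% CO2; five-point qHTS. ATPlite luminescence readout of cell ATP.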
# [12] = tested on: CAOV3; assay: as above; conditions: Gynecologic cancer cell panel viability, ATPlite luminescence, 48 h; series mostly up to 57.5 µM
# How it was run: as §3
# [13] = tested on: CASKI; assay: as above; conditions: Gynecologic cancer cell panel viability, ATPlite luminescence, 48 h; series mostly up to 57.5 µM
# How it was run: as §3
# [14] = tested on: Es-2; assay: as above; conditions: Gynecologic cancer cell panel viability, ATPlite luminescence, 48 h; series mostly up to 57.5 µM
# How it was run: as §3
# [15] = tested on: HeLa; assay: as above; conditions: Gynecologic cancer cell panel viability, ATPlite luminescence, 48 h; series mostly up to 57.5 µM
# How it was run: as §3
# [16] = tested on: Hek293T; assay: as above; conditions: Gynecologic cancer cell panel viability, ATPlite luminescence, 48 h, control line for the selectivity index; series mostly up to 57.5 µM
# How it was run: as §3
# [17] = tested on: JEG-3; assay: as above; conditions: Gynecologic cancer cell panel viability, ATPlite luminescence, 48 h; series mostly up to 57.5 µM
# How it was run: as §3
# [18] = tested on: KB-3-1; assay: Cytotoxic Profiling of Annotated Libraries Using Quantitative High-Throughput Screening (AID 1296008); conditions: Five cell lines viability, CellTiter-Glo ATP luminescence, 48-72 h; max response: stronger effect = lower value; also: nearly all actives have a fitted effect of over 60% in size; also: potency is read from the fitted curve at half-maximal effect
# How it was run: as §1
# [19] = tested on: HEK293T; assay: qHTS assay to identify novel small-molecules to repurpose for Merkel cell carcinoma treatment (AID 1296009); conditions: MCC and control cell lines, CellTiter-Glo viability, 72 h; at 44.8 µM (top of the series) unless noted; also: nearly all actives have a fitted effect of over 60% in size
# How it was run: as §2
# [20] = tested on: NIH3T3; assay: as above; conditions: MCC and control cell lines, CellTiter-Glo viability, 72 h; at 44.8 µM (top of the series) unless noted
# How it was run: as §2
smiles,measurement,setting,value
O=C(O)c1ccccc1NCCc1ccccc1,max response,[1],1.97%
same,outcome,[2],inactive
same,max response,[3],2.83%
same,Potency,[4],inactive
same,outcome,[5],inactive
same,outcome,[6],inactive
same,Potency,[7],inactive
same,Potency,[8],inactive
same,Potency,[9],inactive
same,Potency,[10],inactive
same,Potency,[11],inactive
same,Potency,[12],inactive
same,Potency,[13],inactive
same,Potency,[14],inactive
same,Potency,[15],inactive
same,Potency,[16],inactive
same,Potency,[17],inactive
CC1=C(C(=O)OCc2ccccc2)C(c2ccc(-c3ccccc3)cc2)NC(=O)N1CCCCCC(=O)O (configuration not stated),max response,[1],-21.5%
same,max response,[2],-18.2%
same,outcome,[18],inactive
same,Potency,[13],inactive
same,Potency,[14],inactive
same,Potency,[15],inactive
same,Potency,[16],inactive
same,Potency,[17],inactive
C=C(C)C(=O)OC1CC2(C)OC(=CC2=O)C(=C)CC2OC(=O)C(COC)C12 (configuration not stated),Potency,[1],7.18 µM (active)
same,max response,[2],-21.9%
same,max response,[18],-15.6%
same,Potency,[12],inactive
same,Potency,[15],inactive
same,Potency,[17],inactive
CC(=O)NC[C@H]1CN(c2ccc(N3CCN(C(=O)CO)CC3)c(F)c2)C(=O)O1,Potency,[1],13 µM (active)
same,max response,[18],-17.1%
COc1cc(-c2ncn(/C=C\C(=O)OC(C)C)n2)cc(C(F)(F)F)c1,Potency,[1],0.259 µM (active)
same,Potency,[2],2.06 µM (active)
same,Potency,[18],1.84 µM (active)
same,Potency,[14],0.891 µM (active)
same,Potency,[15],15.8 µM (active)
CCOCCOC(=O)/C=C/c1ccc(OC)cc1,outcome,[1],inactive
same,max response,[2],-19.2%
same,max response,[3],-3.67%
same,outcome,[19],inactive
same,outcome,[5],inactive
same,outcome,[6],inactive
same,Potency,[7],inactive
same,Potency,[8],inactive
same,Potency,[9],inactive
same,Potency,[10],inactive
same,Potency,[11],inactive
same,Potency,[13],inactive
same,Potency,[14],inactive
same,Potency,[15],inactive
same,Potency,[16],inactive
same,Potency,[17],inactive
O=C(O)[C@@H]1C[C@H]2C[C@@H](CCc3nn[nH]n3)CC[C@H]2CN1,max response,[1],1.79%
same,max response,[2],2.14%
same,outcome,[18],inactive
same,Potency,[13],inactive
same,Potency,[14],inactive
same,Potency,[15],inactive
same,Potency,[16],inactive
same,Potency,[17],inactive
Cc1ccc(C(=O)N(CCCN)C(c2oc3cc(Cl)ccc3c(=O)c2Cc2ccccc2)C(C)C)cc1 (configuration not stated),max response,[1],-125%
same,Potency,[18],0.0065 µM (active)
CN1CCN(c2ccc(C(=O)Nc3n[nH]c4ccc(Cc5cc(F)cc(F)c5)cc34)c(NC3CCOCC3)c2)CC1,Potency,[1],7.41 µM (active)
same,Potency,[2],18.4 µM (active) and 14.8 µM (active)
same,Potency,[3],10.5 µM (active)
same,Potency,[11],inactive
same,Potency,[14],inactive
same,Potency,[16],inactive
same,Potency,[17],inactive
O=C1NC(Cc2c[nH]c3ccccc23)C(=O)NC1Cc1c[nH]c2ccccc12 (configuration not stated),outcome,[1],inactive
same,outcome,[18],inactive
same,max response,[3],-2.22%
same,outcome,[19],inactive
same,Potency,[11],inactive
same,Potency,[12],inactive
same,Potency,[13],inactive
same,Potency,[14],inactive
same,Potency,[15],inactive
same,Potency,[16],inactive
same,Potency,[17],inactive
CC1CC(O)C2(OC1=O)OC1C(O)C3C4CCC5CC(OC6OC(CO)C(O)C(O)C6OC6OC(C)C(O)C(O)C6O)CCC5(C)C4CCC3(C)C1C2C (configuration not stated),outcome,[1],inactive
same,outcome,[18],inactive
same,outcome,[3],inactive
same,outcome,[19],inactive [at 17.4 µM]
same,outcome,[20],inactive [at 17.4 µM]
same,Potency,[11],inactive
same,Potency,[12],inactive
same,Potency,[13],inactive
same,Potency,[14],inactive
same,Potency,[15],inactive
same,Potency,[16],inactive
same,Potency,[17],inactive
C=C(C(=O)OC)C1C(O)CC2(C)C(=O)CCC(O)(CO)C2C1O (configuration not stated),max response,[1],-2.27%
same,max response,[18],-0.746%
same,outcome,[3],inactive
same,outcome,[20],inactive
same,Potency,[11],inactive
same,Potency,[12],inactive
same,Potency,[13],inactive
same,Potency,[14],inactive
same,Potency,[15],inactive
same,Potency,[16],inactive
same,Potency,[17],inactive
CC(NC(=O)C(O)C(C)C)C(=O)NC1C(=O)N(C)CCc2ccccc21 (configuration not stated),outcome,[1],inactive
same,outcome,[18],inactive
same,outcome,[3],inactive
same,outcome,[19],inactive
same,outcome,[20],inactive
same,Potency,[11],inactive
same,Potency,[12],inactive
same,Potency,[13],inactive
same,Potency,[14],inactive
same,Potency,[15],inactive
same,Potency,[16],inactive
same,Potency,[17],inactive
